# How the values were obtained:
# [1] = molecular target: Dual specificity protein kinase CLK3 (Homo sapiens) (UniProt P49761); details: at 1 µM;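 also: each value is the mean inhibition of CLK3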
# [2] = molecular target: Dual specificity tyrosine-phosphorylation-regulated kinase 1A (Homo sapiens) (UniProt Q13627); details: at 0.1 µM
# [3] = molecular target: Dual specificity tyrosine-phosphorylation-regulated kinase 1A (Homo sapiens) (UniProt Q13627); details: at 1 µM
# [4] = molecular target: Dual specificity tyrosine-phosphorylation-regulated kinase 1B (Homo sapiens) (UniProt Q9Y463); details: at 0.1 µM
# Sequence of Dual specificity tyrosine-phosphorylation-regulated kinase 1B (Homo sapiens) (Q9Y463 whole entry, looked up): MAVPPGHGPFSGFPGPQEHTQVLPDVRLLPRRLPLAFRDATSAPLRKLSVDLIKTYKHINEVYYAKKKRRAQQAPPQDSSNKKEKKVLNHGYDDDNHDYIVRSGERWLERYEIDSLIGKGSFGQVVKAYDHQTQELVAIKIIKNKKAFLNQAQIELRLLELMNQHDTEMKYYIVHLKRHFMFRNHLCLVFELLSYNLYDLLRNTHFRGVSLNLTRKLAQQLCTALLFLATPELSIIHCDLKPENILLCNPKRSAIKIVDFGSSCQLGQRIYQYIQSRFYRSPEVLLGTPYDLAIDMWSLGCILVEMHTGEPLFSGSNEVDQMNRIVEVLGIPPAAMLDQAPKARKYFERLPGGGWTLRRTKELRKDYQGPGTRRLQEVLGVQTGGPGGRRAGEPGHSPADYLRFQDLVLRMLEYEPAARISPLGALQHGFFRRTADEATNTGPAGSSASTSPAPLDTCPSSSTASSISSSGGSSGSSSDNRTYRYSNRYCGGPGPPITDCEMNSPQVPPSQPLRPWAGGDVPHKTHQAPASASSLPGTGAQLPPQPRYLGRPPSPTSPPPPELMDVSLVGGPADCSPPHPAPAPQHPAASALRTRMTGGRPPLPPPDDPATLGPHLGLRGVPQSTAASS
# [5] = molecular target: Dual specificity tyrosine-phosphorylation-regulated kinase 1B (Homo sapiens) (UniProt Q9Y463); details: at 1 µM
# [6] = molecular target: T1, Dual specificity tyrosine-phosphorylation-regulated kinase 2 (Homo sapiens) (UniProt Q92630); details: at 0.1 µM
# T1 sequence (whole entry): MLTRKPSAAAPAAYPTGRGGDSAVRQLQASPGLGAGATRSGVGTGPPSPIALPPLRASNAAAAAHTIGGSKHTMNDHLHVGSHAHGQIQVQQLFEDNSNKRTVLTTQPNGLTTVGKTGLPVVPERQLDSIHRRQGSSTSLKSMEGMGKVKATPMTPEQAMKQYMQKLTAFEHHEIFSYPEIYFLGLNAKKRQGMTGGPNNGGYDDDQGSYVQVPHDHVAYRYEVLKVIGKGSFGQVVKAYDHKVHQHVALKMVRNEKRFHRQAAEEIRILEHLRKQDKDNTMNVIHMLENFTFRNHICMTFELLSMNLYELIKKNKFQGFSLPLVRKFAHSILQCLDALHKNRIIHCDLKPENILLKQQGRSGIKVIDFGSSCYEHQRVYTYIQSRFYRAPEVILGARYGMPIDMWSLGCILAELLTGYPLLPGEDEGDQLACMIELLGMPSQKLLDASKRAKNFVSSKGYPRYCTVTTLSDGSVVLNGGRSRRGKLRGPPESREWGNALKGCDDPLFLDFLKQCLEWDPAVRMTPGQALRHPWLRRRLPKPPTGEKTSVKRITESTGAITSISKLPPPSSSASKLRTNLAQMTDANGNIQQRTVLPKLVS
# [7] = molecular target: T1, Dual specificity tyrosine-phosphorylation-regulated kinase 2 (Homo sapiens); details: at 1 µM
# [8] = molecular target: Glycogen synthase kinase-3 alpha (Homo sapiens) (UniProt P49840); details: at 0.1 µM
# Sequence of Glycogen synthase kinase-3 alpha (Homo sapiens) (P49840 2-483 limits assumed): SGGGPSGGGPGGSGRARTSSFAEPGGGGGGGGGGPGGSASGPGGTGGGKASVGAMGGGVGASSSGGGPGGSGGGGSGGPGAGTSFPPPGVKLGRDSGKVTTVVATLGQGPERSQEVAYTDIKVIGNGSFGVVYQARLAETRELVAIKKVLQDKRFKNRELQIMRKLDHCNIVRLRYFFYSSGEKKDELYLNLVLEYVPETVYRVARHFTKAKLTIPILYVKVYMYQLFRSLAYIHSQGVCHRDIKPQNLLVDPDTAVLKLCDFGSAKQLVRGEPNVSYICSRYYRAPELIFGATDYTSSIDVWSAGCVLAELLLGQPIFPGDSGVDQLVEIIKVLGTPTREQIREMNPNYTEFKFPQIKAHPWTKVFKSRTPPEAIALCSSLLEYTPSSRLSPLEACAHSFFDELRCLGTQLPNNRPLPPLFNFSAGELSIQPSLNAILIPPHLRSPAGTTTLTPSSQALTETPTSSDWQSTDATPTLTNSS
# [9] = molecular target: Glycogen synthase kinase-3 alpha (Homo sapiens) (UniProt P49840); details: at 1 µM
# [10] = molecular target: Glycogen synthase kinase-3 beta (Homo sapiens) (UniProt P49841); details: at 0.1 µM
# Sequence of Glycogen synthase kinase-3 beta (Homo sapiens) (P49841 whole entry, looked up): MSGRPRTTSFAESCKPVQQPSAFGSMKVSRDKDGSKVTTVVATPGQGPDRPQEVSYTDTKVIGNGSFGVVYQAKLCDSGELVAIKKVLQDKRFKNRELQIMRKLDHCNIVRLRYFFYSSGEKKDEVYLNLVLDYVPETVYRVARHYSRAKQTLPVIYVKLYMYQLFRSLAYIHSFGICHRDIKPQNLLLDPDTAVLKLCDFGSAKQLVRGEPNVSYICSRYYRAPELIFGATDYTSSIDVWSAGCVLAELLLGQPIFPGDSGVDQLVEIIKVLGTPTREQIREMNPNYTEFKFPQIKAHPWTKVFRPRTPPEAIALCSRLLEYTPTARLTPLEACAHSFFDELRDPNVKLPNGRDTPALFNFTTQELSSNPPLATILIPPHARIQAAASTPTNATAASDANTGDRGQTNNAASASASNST
# [11] = molecular target: Glycogen synthase kinase-3 beta (Homo sapiens) (UniProt P49841); details: at 1 µM
# [12] = molecular target: Homeodomain-interacting protein kinase 1 (Homo sapiens) (UniProt Q86Z02); details: at 0.1 µM
# Sequence of Homeodomain-interacting protein kinase 1 (Homo sapiens) (Q86Z02 whole entry, looked up): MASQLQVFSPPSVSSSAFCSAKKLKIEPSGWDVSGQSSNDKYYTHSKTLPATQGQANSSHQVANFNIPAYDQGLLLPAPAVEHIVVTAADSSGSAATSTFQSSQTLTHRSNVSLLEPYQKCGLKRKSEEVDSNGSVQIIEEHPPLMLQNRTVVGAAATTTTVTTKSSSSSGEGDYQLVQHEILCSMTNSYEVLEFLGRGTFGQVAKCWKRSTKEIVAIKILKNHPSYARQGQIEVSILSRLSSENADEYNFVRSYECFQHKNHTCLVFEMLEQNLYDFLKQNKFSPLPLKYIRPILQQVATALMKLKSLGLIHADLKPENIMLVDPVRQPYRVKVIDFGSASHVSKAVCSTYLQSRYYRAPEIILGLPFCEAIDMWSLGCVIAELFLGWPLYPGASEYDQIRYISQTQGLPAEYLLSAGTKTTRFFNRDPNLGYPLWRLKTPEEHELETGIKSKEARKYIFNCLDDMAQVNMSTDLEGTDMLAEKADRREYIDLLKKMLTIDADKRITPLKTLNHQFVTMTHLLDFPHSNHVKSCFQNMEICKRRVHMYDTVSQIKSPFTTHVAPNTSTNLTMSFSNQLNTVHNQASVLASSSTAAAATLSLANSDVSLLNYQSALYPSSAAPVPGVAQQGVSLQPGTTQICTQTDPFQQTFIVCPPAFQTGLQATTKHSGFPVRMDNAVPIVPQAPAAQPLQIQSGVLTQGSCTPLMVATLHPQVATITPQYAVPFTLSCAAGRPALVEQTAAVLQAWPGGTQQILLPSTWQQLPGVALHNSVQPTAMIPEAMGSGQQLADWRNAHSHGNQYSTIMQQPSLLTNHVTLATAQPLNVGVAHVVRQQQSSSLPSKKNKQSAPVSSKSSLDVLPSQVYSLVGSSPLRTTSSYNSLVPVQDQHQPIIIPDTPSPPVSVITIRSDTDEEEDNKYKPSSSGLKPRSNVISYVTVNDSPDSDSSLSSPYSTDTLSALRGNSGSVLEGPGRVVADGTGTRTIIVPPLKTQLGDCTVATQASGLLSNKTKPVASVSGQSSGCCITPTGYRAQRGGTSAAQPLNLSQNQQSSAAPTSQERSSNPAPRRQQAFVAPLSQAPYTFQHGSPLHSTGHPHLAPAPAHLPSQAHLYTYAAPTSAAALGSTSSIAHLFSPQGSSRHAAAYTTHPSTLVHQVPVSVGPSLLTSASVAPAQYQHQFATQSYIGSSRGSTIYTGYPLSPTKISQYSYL
# [13] = molecular target: Homeodomain-interacting protein kinase 1 (Homo sapiens) (UniProt Q86Z02); details: at 1 µM
# [14] = molecular target: T2, Homeodomain-interacting protein kinase 4 (Homo sapiens) (UniProt Q8NE63); details: at 0.1 µM
# T2 sequence (whole entry): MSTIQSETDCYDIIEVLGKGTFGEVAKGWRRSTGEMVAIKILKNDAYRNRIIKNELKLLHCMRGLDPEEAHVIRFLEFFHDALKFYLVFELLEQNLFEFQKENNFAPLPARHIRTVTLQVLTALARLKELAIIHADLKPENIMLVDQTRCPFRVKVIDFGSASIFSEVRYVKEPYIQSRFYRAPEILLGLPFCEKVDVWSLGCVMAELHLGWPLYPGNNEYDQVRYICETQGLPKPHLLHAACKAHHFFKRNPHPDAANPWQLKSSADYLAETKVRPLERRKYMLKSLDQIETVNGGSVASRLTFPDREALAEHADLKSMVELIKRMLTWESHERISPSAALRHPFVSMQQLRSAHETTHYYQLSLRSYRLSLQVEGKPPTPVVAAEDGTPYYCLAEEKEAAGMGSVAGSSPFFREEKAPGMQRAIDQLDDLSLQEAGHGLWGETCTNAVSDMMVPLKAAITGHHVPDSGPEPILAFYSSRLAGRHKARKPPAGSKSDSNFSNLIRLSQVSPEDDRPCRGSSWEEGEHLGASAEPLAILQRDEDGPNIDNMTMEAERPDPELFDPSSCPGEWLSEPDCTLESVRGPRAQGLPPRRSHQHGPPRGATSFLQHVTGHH
# [15] = molecular target: T2, Homeodomain-interacting protein kinase 4 (Homo sapiens); details: at 1 µM
# [16] = molecular target: Mitogen-activated protein kinase 9 (Homo sapiens) (UniProt P45984); details: at 0.1 µM
# Sequence of Mitogen-activated protein kinase 9 (Homo sapiens) (P45984 whole entry, looked up): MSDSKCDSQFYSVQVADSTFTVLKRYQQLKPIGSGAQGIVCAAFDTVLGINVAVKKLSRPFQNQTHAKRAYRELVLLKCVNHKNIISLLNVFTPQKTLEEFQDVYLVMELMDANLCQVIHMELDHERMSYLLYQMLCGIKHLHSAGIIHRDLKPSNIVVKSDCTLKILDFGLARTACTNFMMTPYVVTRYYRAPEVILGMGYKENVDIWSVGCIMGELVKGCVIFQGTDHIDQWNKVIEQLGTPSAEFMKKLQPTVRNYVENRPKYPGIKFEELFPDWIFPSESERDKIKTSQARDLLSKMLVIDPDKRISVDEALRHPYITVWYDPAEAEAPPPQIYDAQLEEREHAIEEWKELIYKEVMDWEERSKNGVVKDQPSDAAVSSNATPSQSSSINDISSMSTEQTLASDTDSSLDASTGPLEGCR
# [17] = molecular target: Mitogen-activated protein kinase 9 (Homo sapiens) (UniProt P45984); details: at 1 µM
# [18] = molecular target: Mitogen-activated protein kinase 1 (Homo sapiens) (UniProt P28482); details: at 0.1 µM
# Sequence of Mitogen-activated protein kinase 1 (Homo sapiens) (P28482 whole entry): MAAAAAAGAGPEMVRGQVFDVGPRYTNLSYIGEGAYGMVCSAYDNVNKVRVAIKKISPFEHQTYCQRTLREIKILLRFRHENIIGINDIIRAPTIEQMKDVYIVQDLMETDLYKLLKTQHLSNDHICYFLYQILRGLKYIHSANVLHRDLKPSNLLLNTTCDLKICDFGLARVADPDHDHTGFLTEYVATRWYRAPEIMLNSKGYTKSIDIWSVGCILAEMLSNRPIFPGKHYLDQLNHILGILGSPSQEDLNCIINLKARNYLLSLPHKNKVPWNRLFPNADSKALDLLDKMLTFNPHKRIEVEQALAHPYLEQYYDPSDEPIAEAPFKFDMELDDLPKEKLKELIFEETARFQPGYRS
# [19] = molecular target: Mitogen-activated protein kinase 1 (Homo sapiens) (UniProt P28482); details: at 1 µM
# [20] = molecular target: Mitogen-activated protein kinase 3 (Homo sapiens) (UniProt P27361); details: at 0.1 µM;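 also: each value is a mean inhibition figure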
# Sequence of Mitogen-activated protein kinase 3 (Homo sapiens) (P27361 whole entry): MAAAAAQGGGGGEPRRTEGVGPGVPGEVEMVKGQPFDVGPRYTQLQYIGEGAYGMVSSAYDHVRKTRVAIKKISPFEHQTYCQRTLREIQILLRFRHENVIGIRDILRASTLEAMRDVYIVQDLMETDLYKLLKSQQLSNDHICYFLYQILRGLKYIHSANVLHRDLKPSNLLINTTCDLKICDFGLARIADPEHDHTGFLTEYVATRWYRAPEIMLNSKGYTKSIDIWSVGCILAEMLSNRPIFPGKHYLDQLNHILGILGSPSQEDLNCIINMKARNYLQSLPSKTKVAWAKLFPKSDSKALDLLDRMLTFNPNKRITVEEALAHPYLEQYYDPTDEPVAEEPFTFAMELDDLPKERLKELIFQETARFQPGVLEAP
# Sequence of Dual specificity protein kinase CLK3 (Homo sapiens) (P49761 whole entry, looked up): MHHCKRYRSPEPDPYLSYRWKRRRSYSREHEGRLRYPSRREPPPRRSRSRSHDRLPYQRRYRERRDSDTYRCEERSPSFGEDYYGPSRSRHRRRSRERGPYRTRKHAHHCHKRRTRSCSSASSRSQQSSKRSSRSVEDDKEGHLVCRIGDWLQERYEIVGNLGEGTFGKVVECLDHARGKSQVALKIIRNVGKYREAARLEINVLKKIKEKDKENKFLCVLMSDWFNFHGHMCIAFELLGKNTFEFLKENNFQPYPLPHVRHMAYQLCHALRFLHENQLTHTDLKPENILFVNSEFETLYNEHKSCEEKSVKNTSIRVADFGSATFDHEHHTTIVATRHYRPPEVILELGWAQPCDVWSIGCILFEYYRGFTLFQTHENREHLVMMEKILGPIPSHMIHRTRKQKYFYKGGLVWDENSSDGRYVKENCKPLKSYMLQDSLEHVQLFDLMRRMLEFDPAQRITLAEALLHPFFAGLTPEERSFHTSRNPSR
Compound,inhibition [1] [%],inhibition [2] [%],inhibition [3] [%],inhibition [4] [%],inhibition [5] [%],inhibition [6] [%],inhibition [7] [%],inhibition [8] [%],inhibition [9] [%],inhibition [10] [%],inhibition [11] [%],inhibition [12] [%],inhibition [13] [%],inhibition [14] [%],inhibition [15] [%],inhibition [16] [%],inhibition [17] [%],inhibition [18] [%],inhibition [19] [%],inhibition [20] [%]
Nc1nccc(-c2c(-c3ccc(F)cc3)nn3cc(C(F)(F)F)ccc23)n1,0.23,0.54,16.4,-1.44,0.98,0.12,-1.97,-1.1,-0.65,-1.01,-1.01,-6.6,-1.23,-0.17,0.63,2.4,4.47,-0.05,0.2,3.72
COc1ccc(-c2nn3ncccc3c2-c2ccnc(Nc3cccc(C(F)(F)F)c3)n2)cc1,0.95,2.09,1.66,-0.34,1.16,1.77,0.78,2.36,2.7,1.41,3.78,0.13,-1.85,0.75,1.33,3.29,8.16,6.52,5.12,0.87
COc1cc2ncnc(Nc3ccc(C)c(O)c3)c2cc1OC,2.38,5.24,7.48,0.95,4.18,2.96,4.5,4.81,8.57,4.62,11.2,2.85,2.79,3.31,9.35,4.57,5.02,5.5,7.98,4.96
COc1cccc(-n2nc(C)c3c(N/N=C(\C)c4ccncc4)ncnc32)c1,-2.35,1.02,11,1.32,8.31,0.5,4.22,4.39,11.6,3.08,9.41,-1.66,2.66,-1.56,2.79,1.92,2.01,2.86,1.42,-1.05
CCCN1CCCC(c2ccc(Nc3nc(Nc4cc(F)ccc4C(N)=O)c4cc[nH]c4n3)c(OC)c2)C1 (stereo not given),22.3,67.5,82.7,72,82.4,36.3,82.3,1.49,2.99,0.7,4.25,46,79.5,58.1,84.3,70.3,91.3,8.06,36.5,5.61
CS(=O)(=O)Nc1cccc(-c2ccc3c(NC(=O)C4CC4)n[nH]c3c2)c1,0.41,-0.85,2.54,-0.36,0.44,1.73,0.58,2.17,10.3,1.76,9.5,-3.76,0.93,-0.79,-0.86,2.2,0.27,-0.71,1.14,2.44
FC(F)(F)c1ccc(-c2nn3ncccc3c2-c2ccnc(Nc3ccc4c(c3)OCCO4)n2)cc1,5.27,5.25,6.32,4.87,5.88,-0.81,0.53,6.66,6.68,7.6,9.99,9.14,7.72,9.55,11.2,3,32.6,1.76,-1.13,3.25
CCn1c(-c2nonc2N)nc2c(C#CC(C)(C)O)nc(OCCNC)cc21,0.43,2.71,2.94,-0.33,-0.29,5.86,5.26,11.6,49.9,8.59,46.8,-1.59,7.86,0.33,1.92,3.85,2.84,5.46,5.18,3.73
NS(=O)(=O)c1ccc(N/N=C2\C(=O)Nc3ccc(Cl)cc32)cc1,1.92,1.08,6.73,0.19,3.96,2.3,3.44,17.3,61.2,13.5,54.1,2.46,10.2,2.99,7.64,3.27,4.35,6.29,4.79,4.87
CCS(=O)(=O)c1ccc(OC)c(Nc2ncc(-c3cccc(OC)c3)o2)c1,13.2,8.22,41.4,6.86,37.7,3.86,18.4,1.96,9.4,2.23,11.2,7.9,48.3,19.5,65.7,3.19,6.62,1.59,1.18,-0.18
CCn1c(-c2nonc2N)nc2ccc(F)cc21,1.23,5.13,10.8,-0.23,1.12,4.17,4.15,3.78,4.96,3,3.37,2.6,2.13,2.47,3.5,5.8,7.99,6.8,8.85,6.33
Cc1ccc2c(-c3ccnc(Nc4cccc(C(F)(F)F)c4)n3)c(-c3ccccc3)nn2n1,2.3,3.65,2.62,1.3,2.46,4.31,5.83,22.6,68.5,35.7,76,0.33,3.87,1.36,13.5,30.1,82.2,6.13,9.3,5.72
CS(=O)(=O)CCNCc1nc(-c2ccc3ncnc(Nc4ccc(OCc5cccc(C(F)(F)F)c5)cc4)c3c2)cs1,-1.22,-1.28,-1.8,0.58,2.3,1.36,1.03,6.47,4.93,5.25,4.85,-1.73,0.09,-0.35,0.46,2.97,6.45,1.69,1.79,2.89
NS(=O)(=O)c1cccc(Nc2cc(-c3ccc(F)cc3)n[nH]2)c1,2.68,-0.01,4.42,-1.06,2.79,1.93,4.01,3.57,7.78,2.84,9.59,2.17,7.35,1.27,6.82,1.28,4.86,4.24,3.83,4.14
